DRD3 antagonist: qHTS of D3 Dopamine Receptor Antagonist: qHTS; hit rate 2.5% among 360,000; D3R cells, DiscoveRx beta-arrestin luminescence, antagonist mode; active compounds read low; D(3) dopamine receptor (Homo sapiens), P35462; max response, negative = inhibition, %; in the data active = max response below about -50%; inconclusive = no clear call, values can overlap the other calls; note: % is set by controls: 0 for no effect and ±100 for the full control effect
Target sequence (P35462 whole entry, looked up): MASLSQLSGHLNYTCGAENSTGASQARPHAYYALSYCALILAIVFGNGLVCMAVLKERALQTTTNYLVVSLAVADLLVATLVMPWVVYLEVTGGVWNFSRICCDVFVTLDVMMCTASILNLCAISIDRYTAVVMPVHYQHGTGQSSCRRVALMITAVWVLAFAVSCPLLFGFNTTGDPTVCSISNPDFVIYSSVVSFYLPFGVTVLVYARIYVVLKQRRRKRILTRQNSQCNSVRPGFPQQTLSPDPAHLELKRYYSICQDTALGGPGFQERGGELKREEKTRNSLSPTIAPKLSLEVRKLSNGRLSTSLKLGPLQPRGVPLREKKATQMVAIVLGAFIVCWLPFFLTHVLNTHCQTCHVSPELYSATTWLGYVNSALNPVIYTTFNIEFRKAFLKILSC
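Cells plated overnight at 1500 cells/well, then exposed to library compounds with dopamine controls for 90 minutes at 37 degrees C. DiscoveRx reagent added for 30–60 minutes at room temperature; luminescence read, quantitative HTS format.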
GRP78 ERSR act: qHTS for Inducers of the Endoplasmic Reticulum Stress Response (ERSR) in Human Glioma: qHTS; Potency, µM, for inactives: at the top dose activation, most hits filed as activators; U87-MG GRP78 promoter luciferase reporter, 16 h; hit rate 0.02% among 420,000; note: potency is the fitted concentration of half-maximal effect; series mostly up to about 76 µM; % of control where 0% means no effect; nearly all actives have a fitted effect of over 35% in size
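Stably transfected U87-MG human glioma cells carrying a GRP78-based luminescent sensor were seeded at 1000 cells/well, pin-dosed with compounds and incubated 16 h. Luciferase reagent was then added, and end-point luminescence was read after 10 min at room temperature.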
DRD3 agonist: qHTS of D3 Dopamine Receptor Agonist: qHTS; D(3) dopamine receptor (Homo sapiens), P35462; hit rate 0.58% among 410,000; max activation, %; D3R DiscoveRx beta-arrestin cells, luminescence, 90 min; in the data active = max activation above about 30%; note: 0% is about no effect
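Agonist mode: compounds and dopamine controls were applied to plated cells for 90 min at 37 degrees C after an overnight attachment at 1500 cells/well. Luminescent read-out followed 30 - 60 minutes at room temperature with DiscoveRx detection reagent.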
Nrf2 activator: qHTS of Nrf2 Activators | AREc32 ARE-luciferase reporter (MCF7-derived line), luminescence, 24 h | Potency, µM (series often up to 46.1 µM), inactives show top-dose activation, usual class: activators | hit rate 0.31% among 410,000; note: potency is the fitted concentration of half-maximal effect; % of control where 0% means no effect; nearly all actives have a fitted effect of over 65% in size
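AREc32_Fluc, 1000 cells/well, OPTI-MEM + 5% FBS, o/n 37 deg C 5% CO2; 23 nL cpd by pin tool, 24 hr; Steady-Glo 30 min RT, luminescence.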
Starred values were filed as active, the others as inactive; ? = inconclusive; · = no result given. Sampled rows, rich in hits. Any-hit rate of the full collection: about 3%. Unless noted, calls come from the whole dose curve; as a rule, active = well fitted curve in the direction sought with a large enough effect; inconclusive = small, poorly fitted or top-dose-only effect, or another doubt; inactive = no such curve, though single readings can be large; an effect the other way counts as inactive or inconclusive.

SMILES | DRD3 antagonist | GRP78 ERSR act | DRD3 agonist | Nrf2 activator
Cc1ccc(CN2C(=O)C(Cc3ccccc3)Nc3ncnc(N4CCOCC4)c32)cc1 (configuration not stated) | -58.2* | -3.8% | -9.2 | -0.2%
CCNc1ccc(Br)cc(C(=O)/C=C/c2c(Cl)cccc2Cl)c1=O | -66.1* | -15.2% | -3.6 | ?
COc1cn(CC(=O)Nc2cc(C)cc(C)c2)c(CN2CCCCC2)cc1=O | · | -0.1% | 8.4 | -1.0%
CC(C)C(=O)N1CCC1(C)C(=O)NS(=O)(=O)c1cccs1 (configuration not stated) | -63.3* | 3.0% | -8.6 | -0.6%
CC1CN(CC(O)COc2ccc(C(C)C)cc2)CC(C)O1 (configuration not stated) | -15.8 | -2.9% | -3.0 | 0.0%
CC(=O)c1ccc(NS(=O)(=O)c2ccc(C)cc2)cc1 | -15.2 | -2.4% | -4.8 | 6.8%
COc1ccc(C(CNC(=O)Cc2c(F)cccc2Cl)N2CCCCC2)cc1 (configuration not stated) | -111.1* | -3.5% | -14.6 | 4.9%
Cc1ccc(CN2CCC(=O)N(Cc3ccccn3)CC2)c(C)c1 | · | -2.2% | · | ·
N#CC(C#N)=C1C=CC=CN1/C(=C\c1ccccc1Cl)C(=O)c1ccccc1 | -103.8* | -14.2% | -12.8 | 11.4%
CCN1C(=NCc2cccc(Cl)c2)N[C@@H](c2cccc(C(F)(F)F)c2)C(C(=O)OC)=C1C | · | -11.6% | · | ·
Cc1c(CN2CCOc3c(cc(-c4ncc(C(F)(F)F)cc4Cl)cc3OCC3CCCO3)C2)cnn1C (configuration not stated) | · | -1.2% | · | ·
CC(NCc1ccc(N(C)C)cc1)C1CC2CCC1C2 (configuration not stated) | -70.3* | -3.5% | -4.9 | -0.8%
NC(=S)Nc1cccc2cc3ccccc3cc12 | ? | 7.8% | 3.4 | 5.5%
c1cnc2c(C3NCCc4c3[nH]c3ccccc43)cccc2c1 (configuration not stated) | -87.3* | -1.9% | -58.5 | 3.9%
CN(C)c1oc(/C=C/c2ccccc2)nc1C#N | 10.2 | 6.3% | 3.4 | 7.94µM*
COc1cc(-c2ccc3oc(-c4ccsc4)c(C#CC4(O)CCCCC4)c3c2)cc(OC)c1OC | 77.0 | -2.9% | 36.2* | 5.7%
O=C(c1ccc([N+](=O)[O-])cc1)N(Cc1ccccc1)c1ccccn1 | -54.7* | -6.1% | -16.1 | -0.2%
Cc1sc2nc(C)n(/N=C/c3ccc(O)cc3O)c(=O)c2c1C | 20.5 | -3.7% | 0.9 | -0.7%
CCCc1nc2cccnc2n1C1CCN(C(=O)Cn2nccc2C)CC1 | · | -1.1% | · | ·
Cc1ccc(C(=O)C2CCN(CC(=O)NCc3ccc(F)cc3)CC2)cc1 | -93.1* | -3.4% | -29.4 | -0.1%
Oc1c(Cl)cc(CN2CCOCC2)c2cccnc12 | ? | -2.7% | -8.0 | 8.3%
CCCCC(=O)/C=C/n1c(=S)oc2ccccc21 | -3.1 | -4.0% | -1.9 | 10µM*
Cc1ccc(Cc2nc3ccccc3nc2SCC(=O)NCc2ccc(F)cc2)cc1 | · | -1.3% | 10.8 | -0.5%
COc1ccc(NC(=O)c2cc(S(=O)(=O)N3CCCCC3)ccc2C)cc1S(=O)(=O)N1CCOCC1 | -52.0* | -2.0% | -5.7 | 2.4%
O=C(Nc1cccs1)Nc1cccnc1Cl | 16.1 | 5.1% | 4.0 | 11.2µM*
SMILES | DRD3 antagonist | GRP78 ERSR act | DRD3 agonist | Nrf2 activator
Cc1cc(O)c(C(=O)/C=C/c2cccc([N+](=O)[O-])c2)c(=O)o1 | -10.6 | -2.8% | -11.9 | 22.4µM*
Oc1c(C=Nc2ccccc2)sc2ccccc12 | -19.2 | -9.3% | -6.3 | 14.1µM*
CCC1CN(Cc2cn[nH]c2-c2ccc(OC)cc2)Cc2cc(OC)ccc2O1 (configuration not stated) | · | -2.3% | · | ·
O=S(=O)(N/N=C/c1ccc(Cl)cc1)c1ccc(Cc2ncc(C(F)(F)F)cc2Cl)s1 | -73.4* | -5.9% | 3.4 | 0.0%
O=C(/C=C/c1ccco1)c1cccc([N+](=O)[O-])c1 | -18.6 | -2.4% | 6.7 | ?
COC(=O)c1cc(OC)c(OC)cc1NC(=O)Nc1ccc(OC)cc1 | 7.6 | 2.4% | -2.5 | 0.3%
CN(Cc1cccc2ncccc12)C(=O)c1cnn(-c2ncc3c(n2)-c2ccccc2CC3)c1C1CC1 | · | -7.1% | · | ·
COc1ccccc1N1CCN(C(=O)c2cnc(N3CCCCC3)c3ccccc23)CC1 | · | -6.2% | -9.4 | -0.9%

Compound activity: PubChem BioAssay, National Center for Advancing Translational Sciences (NCATS)
